Molecules are shown by their SMILES. Unmarked numbers belong to inactive results. Calls follow the shape of the dose curve; as a rule, active = well fitted cell-killing curve with a large enough effect; inconclusive = small, poorly fitted or top-dose-only effect; inactive = flat fitted curve, though single readings scatter.

The test in a line: MultiTox-Fluor Cytotoxicity Assay - LYMP1-003 - Live Cells (AID 962).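 Also: 0% = DMSO only and full loss = 92 µM tetraoctylammonium bromide; cytotoxic hits lower the live-cell protease signal.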 The following applies: LYMP1-003 lymphoblastoid cells, MultiTox-Fluor live-cell protease fluorescence; series mostly up to 92.2 µM; activity change, negative = fewer live cells: at the top concentration. An excerpt: NIH Chemical Genomics Center [NCGC]
NIH Molecular Libraries Screening Centers Network [MLSCN]
National Institutes of Environmental Health Sciences [NIEHS]
National Toxicology Program [NTP]
We have developed a 1536-well cell-based assay for quantitative high throughput screening (qHTS) against a number of cell lines to determine in vitro cytotoxicity of small molecules. This particular assay uses a human lymphoblastoid cell line (LYMP1-003) purchased from Coriell Institute.
NCGC Assay Protocol Summary:
The MultiTox-Fluor Cytotoxicity Assay (Promega) is a homogeneous method to simultaneously measure the relative number of live and dead cells in culture by detecting changes in cell membrane integrity. There are two fluorogenic peptide substrates in the assay reagent. Viable cells are determined when the cell-permeant substrate (GF-AFC) enters the cell and is cleaved by protease from live cells resulting in liberated fluorophore. This live-cell protease activity restricted to viable cells is proportional to cell number. The dead cells are determined by using fluorogenic cell-impermeant peptide substrate (bis-AAF-R110) which cleaved by dead cell proteases leaking from damaged cell membrane.
Using the MultiTox-Fluor Cytotoxicity Assay, the relative number of live cells was measured in the lymphoblastoid cell line with complete culture medium following compound treatment for 16 hours. The assay was performed in opaque black Kalypsys 1536-well plates. In the screen, tetraoctylammonium bromide was used as positive control. Library compounds were measured for their ability to cause acute toxicity in the cell line, as reflected by a decrease in live cell protease activity, in a concentration-dependent manner. […] AC50 values were determined from concentration-response data modeled with the standard Hill equation.
qHTS protocol for MultiTox-Fluor Cytotoxicity assay
[Step] [Parameter] [Value] [Description]
1. Reagent; 5 uL; 2500 lymphoblastoid cells/well
2. Time; 5 hr; 37 C incubation
4. Controls; 23 nL; Tetraoctylammonium bromide 6.4pM to 92 uM
5. Time; 16 hr; 37 C incubation
6. Reagent; 5 uL; MuliTox-Fluor Assay reagent
7. Time; 60 min; Room Temperature
8. Detection; live-cell fluorescence (Ex/Em=405/510); EnVision plate reader
Keywords: cell viability, cytotoxicity, lymphoblastoid cell line, fluorescence, NTPHTS, NTPHTS_NCGC, NIEHS, EPA, DSSTox, MLSMR, MLSCN, NIH Roadmap, qHTS, NCGC
Regarding `O=c1ccc(=O)[nH][nH]1`, the “activity change, negative = fewer live cells” value (“activity change” for short) is -5.06%. With `O=[N+]([O-])c1ccc2c3c(cccc13)CC2`, the “activity change” value was -0.768%. As for `COP(=S)(OC)SCn1nnc2ccccc2c1=O`, the “activity change” value was -52.3%. To `O=P(OCCCl)(OCCCl)OCCCl` belongs 4.03%; to `O=[N+]([O-])CCO`, -2.84%. As for `CN(C)C(=O)Nc1ccc(Cl)cc1`, the “activity change” value was -4.24%. To `C=CC#N` belongs -3.16%; to `[O-][Cl+2]([O-])O`, -8.43%. To `C[N+](=O)[O-]` belongs -3.94%. To `C=CC(=O)OCCO` belongs -7.86%; to `C=CCCC#N`, -3.86%. On to `OCC(Cl)CCl` (stereo not given), for which the “activity change” value was -1.14%. To `O=C(O)CCl` belongs -6.1%. For `CCOP(=S)(OCC)Oc1nc(Cl)c(Cl)cc1Cl`, the “activity change” value is 0.0255%. To `Cc1ccc(N)c(C)c1` belongs -2.17%; to `Clc1ccc(C(c2ccccc2Cl)C(Cl)(Cl)Cl)cc1` (stereo not given), -4.29%. To `Cc1ccc2c(c1N)C(=O)c1ccccc1C2=O` belongs -19.6%; to `CN(C)C(=O)Cl`, -4.01%. For the compound `CC(Cl)CCl` (stereo not given), the “activity change” value was 0.0904%. To `CCBr` belongs -0.51%; to `OCCBr`, -6.42%. Turning to `O=C(O)c1cccc(Cl)c1`, the “activity change” value was -1.98%. To `Nc1ccc(Cc2ccc(N)cc2)cc1` belongs -5.78%. To `ClCC(Cl)CCl` belongs -3.92%; to `C=CC(=O)OC`, -1.73%; to `CCSC(=O)N1CCCCCC1`, -5.09%.

Take `CC(C)(Cl)[N+](=O)[O-]`: the “activity change” value was -0.748%. To `Cl/C=C/Cl` belongs -0.839%. On to `O=C(O)C(Cl)Br` (stereo not given), for which the “activity change” value was -10.7%. To `CCN(N=O)C(N)=O` belongs 1.09%; to `c1ccc2c(c1)CCNC2`, 0.715%. Turning to `CCCCCC[N+](=O)[O-]`, the “activity change” value is -4.38%. To `Nc1cc(Cl)cc(C(=O)O)c1Cl` belongs -3.64%. Take `C(CCOCC1CO1)COCC1CO1` (stereo not given): the “activity change” value is -2.56%.

Turning to `Cc1ccc([N+](=O)[O-])cc1`, the “activity change” value is -10.4%. To `Nc1cccc2ccccc12` belongs -3.04%; to `CCCCCCCCCCCOC(=O)c1ccccc1C(=O)OCCCCCCCCCCC`, -4.72%; to `O=C(Cl)OCc1ccccc1`, 1.89%.

On to `CC(C)Br`, for which the “activity change” value is -9.08%. To `C=CCOCC1CO1` (stereo not given) belongs -6.05%.

The values above are taken from PubChem BioAssay (NCATS).
